# Measured values as given in PubChem BioAssay (EPA / NIEHS).
# Several values for one entry are separate records, joined by “and”; a condition that tells them apart may be missing. Identical values can stand only once. Results filed as inconclusive are left out. A structure can be active in one record and inactive in another. Activity calls are given as the source filed them. How the source made its calls: active means hit-call score of the fitted dose curve at least 0.9, where 1 is the maximum; inconclusive means response in the unintended direction; inactive means score below 0.9.
# What was measured:
# [1] = biological target: human Matrix Metalloproteinase-7 (MMP7), MMP7 (gene 4316) (UniProt P09237); experiment: NVS_ENZ_hMMP7: NovaScreen (NVS) Enzymatic Assay for human Matrix Metalloproteinase-7 (MMP7) (AID 2283183)
# Method in brief: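 Compounds first tested at 25 uM in duplicate, then at up to 50 uM in concentration series if active. Protease activity measured by fluorescence intensity 1 h after dosing, with fitting relative to DMSO.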
# [2] = biological target: human Mitogen-Activated Protein Kinase 1 (MAPK 1), MAPK1 (gene 5594) (UniProt P28482); experiment: NVS_ENZ_hMAPK1: NovaScreen (NVS) Enzymatic Assay for human Mitogen-Activated Protein Kinase 1 (MAPK 1) (AID 2283175)
# Method in brief: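 Cell-free recombinant human MAPK1 enzymatic assay, fluorescence/electrophoretic mobility shift read at 1 h; loss of signal vs DMSO. Primary screen in duplicate at 25 uM; actives (e.g. ≥30% inhibition) run as concentration-response up to 50 uM.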
# [3] = biological target: human IkappaB Kinase alpha (IKKa), CHUK (gene 1147) (UniProt O15111); experiment: NVS_ENZ_hIKKa: NovaScreen (NVS) Enzymatic Assay for human IkappaB Kinase alpha (IKKa) (AID 2283167)
# Method in brief: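 Compounds first run in duplicate at 25 uM, those meeting threshold (e.g. 30% inhibition) retested to maximum 50 uM. Enzyme activity of recombinant IKKa measured by fluorescence with electrophoretic mobility shift separation, 1 hour post-dosing, DMSO baseline.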
# [4] = biological target: Mitogen-activated protein kinase 3 (Homo sapiens) (UniProt P27361); experiment: NVS_ENZ_hMAPK3: NovaScreen (NVS) Enzymatic Assay for human Mitogen-Activated Protein Kinase 3 (MAPK 3) (AID 2283177)
# Method in brief: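 Chemicals were first tested in duplicate at 25 uM, with hits re-run as concentration series (max 50 uM). Recombinant enzyme activity, measured 1 h post-dose in a cell-free format, was read by fluorescence/mobility shift relative to DMSO.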
# [5] = biological target: human Esterase Plasma (ES), BCHE (gene 590) (UniProt P06276); experiment: NVS_ENZ_hES: NovaScreen (NVS) Enzymatic Assay for human Esterase Plasma (ES) (AID 2283157)
# Method in brief: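 Screening ran at 25 uM in duplicate, followed by singleton concentration series reaching 50 uM for actives. Human plasma protein, colorimetric detection, 0.25 h exposure, DMSO negative control.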
# [6] = biological target: human Matrix Metalloproteinase-3 (MMP3), MMP3 (gene 4314) (UniProt P08254); experiment: NVS_ENZ_hMMP3: NovaScreen (NVS) Enzymatic Assay for human Matrix Metalloproteinase-3 (MMP3) (AID 2283185)
# Method in brief: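 Fluorescent substrate turnover by recombinant MMP3 read after 1 h, signal loss scored against DMSO. Compounds first run in duplicate at 25 uM single dose, then actives confirmed by concentration series.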
# [7] = biological target: human Fibroblast Growth Factor Receptor 1 (FGFR1), FGFR1 (gene 2260) (UniProt P11362); experiment: NVS_ENZ_hFGFR1: NovaScreen (NVS) Enzymatic Assay for human Fibroblast Growth Factor Receptor 1 (FGFR1) (AID 2283159);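 on AC50: hits lower the signal so potencies describe inhibitors of the kinase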
# Method in brief: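 Cell-free recombinant kinase with fluorescent substrate, product separated by electrophoretic mobility shift; read 1 hour after dosing, loss of signal relative to DMSO. Initial screen in duplicate at 25 uM, actives followed in concentration series.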
# [8] = biological target: Glycogen synthase kinase-3 beta (Homo sapiens) (UniProt P49841); experiment: NVS_ENZ_hGSK3b: NovaScreen (NVS) Enzymatic Assay for human Glycogen Synthase Kinase-3 beta (GSK3b) (AID 2283165)
# Method in brief: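 Recombinant enzyme with specific fluorescent substrate, 1 h, product separated by electrophoretic mobility shift. Primary duplicate screen at 25 uM; actives (e.g. 30% inhibition) followed in singleton concentration-response to 50 uM. Signal loss fitted versus DMSO.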
# [9] = biological target: Histone deacetylase 3 (Homo sapiens) (UniProt O15379); experiment: NVS_ENZ_hHDAC3: NovaScreen (NVS) Enzymatic Assay for human Histone Deacetylase 3 (HDAC3) (AID 2283163)
# Method in brief: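 Cell-free enzyme format: loss of fluorescent product after mobility-shift separation, 1 h incubation, recombinant human HDAC3. Single 25 uM duplicate screen first, then concentration series to a 50 uM top for hits; DMSO as baseline.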
# [10] = biological target: human Janus Kinase 2 (Jak2), JAK2 (gene 3717) (UniProt O60674); experiment: NVS_ENZ_hJak2: NovaScreen (NVS) Enzymatic Assay for human Janus Kinase 2 (Jak2) (AID 2283169)
# Method in brief: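 Single-point duplicate screen at 25 uM, with hits run in concentration series to a 50 uM top dose. Substrate-product separation by mobility shift with fluorescence detection, 1 h post-dosing; DMSO baseline.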
# [11] = biological target: Protein deacetylase HDAC6 (Homo sapiens) (UniProt Q9UBN7); experiment: NVS_ENZ_hHDAC6: NovaScreen (NVS) Enzymatic Assay for human Histone Deacetylase 6 (HDAC6) (AID 2283164)
# Method in brief: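 Concentration-response runs up to 50 uM followed a duplicate 25 uM single-point screen. Deacetylase activity of recombinant human HDAC6 read by fluorescence after 1 h, with mobility-shift separation of substrate and product; DMSO as baseline.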
# [12] = biological target: human MAP Kinase-Activated Protein Kinase 2 (MAPKAPK2), MAPKAPK2 (gene 9261) (UniProt P49137); experiment: NVS_ENZ_hMAPKAPK2: NovaScreen (NVS) Enzymatic Assay for human MAP Kinase-Activated Protein Kinase 2 (MAPKAPK2) (AID 2283178)
# Method in brief: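 Chemicals screened in duplicate at 25 uM, then to 50 uM top concentration in concentration-response, against recombinant human MAPKAPK2; substrate conversion read 1 hr post-dosing by fluorescence after electrophoretic mobility-shift separation, loss-of-signal relative to DMSO.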
# [13] = biological target: human Ephrin type-B Receptor 2 (EphB2), EPHB2 (gene 2048) (UniProt P29323); experiment: NVS_ENZ_hEphB2: NovaScreen (NVS) Enzymatic Assay for human Ephrin type-B Receptor 2 (EphB2) (AID 2283156)
# Method in brief: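 Compounds were first tested in duplicate at 25 uM, with hits rerun singly in concentration series up to 50 uM. Enzyme activity on fluorescent substrate was read at 1 h by mobility-shift separation, scored as signal loss relative to DMSO.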
# [14] = biological target: human MET Proto-Oncogene, Receptor Tyrosine Kinase (MET), MET (gene 4233) (UniProt P08581); experiment: NVS_ENZ_hMet: NovaScreen (NVS) Enzymatic Assay for human MET Proto-Oncogene, Receptor Tyrosine Kinase (MET) (AID 2283180)
# Method in brief: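 Hits from a 25 uM duplicate screen were retested in concentration series up to 50 uM. Enzyme activity was measured by fluorescence after electrophoretic separation of product from substrate, 1 h after compound addition, relative to DMSO.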
# [15] = biological target: human Ephrin type-A Receptor 2 (EphA2), EPHA2 (gene 1969) (UniProt P29317); experiment: NVS_ENZ_hEphA2: NovaScreen (NVS) Enzymatic Assay for human Ephrin type-A Receptor 2 (EphA2) (AID 2283155)
# Method in brief: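 Enzyme activity of recombinant EphA2 read by fluorescence after mobility-shift separation, 1 h after dosing. Chemicals first tested at 25 uM (duplicate); those passing threshold run as concentration series, top 50 uM, single replicate, relative to DMSO.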
# [16] = biological target: human Ephrin type-A Receptor 1 (EphA1), EPHA1 (gene 2041) (UniProt P21709); experiment: NVS_ENZ_hEphA1: NovaScreen (NVS) Enzymatic Assay for human Ephrin type-A Receptor 1 (EphA1) (AID 2283158);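 further: activity is signal loss versus DMSO meaning EphA1 kinase inhibition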
# Method in brief: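 Cell-free kinase activity with recombinant protein, 1 hour after dosing; product separated by electrophoretic mobility shift, fluorescence read. Primary screen at 25 uM in duplicate; hits run as concentration-response up to 50 uM, relative to DMSO.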
# Sequence of human Matrix Metalloproteinase-7 (MMP7), MMP7 (gene 4316) (P09237 whole entry, looked up): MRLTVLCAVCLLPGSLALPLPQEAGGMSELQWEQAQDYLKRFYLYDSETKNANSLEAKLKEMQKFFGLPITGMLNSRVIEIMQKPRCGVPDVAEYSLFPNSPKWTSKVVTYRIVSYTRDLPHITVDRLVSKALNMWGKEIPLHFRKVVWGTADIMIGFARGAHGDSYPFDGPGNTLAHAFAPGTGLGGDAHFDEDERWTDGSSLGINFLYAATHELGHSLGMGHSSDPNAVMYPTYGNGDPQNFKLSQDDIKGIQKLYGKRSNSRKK
# Sequence of Mitogen-activated protein kinase 3 (Homo sapiens) (P27361 whole entry, looked up): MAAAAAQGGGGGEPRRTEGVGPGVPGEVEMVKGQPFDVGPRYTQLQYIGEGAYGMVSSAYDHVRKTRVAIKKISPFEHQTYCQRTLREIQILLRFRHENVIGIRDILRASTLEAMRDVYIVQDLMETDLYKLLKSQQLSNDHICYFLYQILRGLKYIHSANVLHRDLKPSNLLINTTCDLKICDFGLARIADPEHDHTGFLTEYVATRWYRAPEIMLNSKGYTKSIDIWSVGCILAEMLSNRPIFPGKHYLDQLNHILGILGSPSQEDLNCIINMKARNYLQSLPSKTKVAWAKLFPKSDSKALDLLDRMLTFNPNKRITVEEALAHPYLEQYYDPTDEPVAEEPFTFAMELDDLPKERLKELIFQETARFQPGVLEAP
# Sequence of human Matrix Metalloproteinase-3 (MMP3), MMP3 (gene 4314) (P08254 whole entry, looked up): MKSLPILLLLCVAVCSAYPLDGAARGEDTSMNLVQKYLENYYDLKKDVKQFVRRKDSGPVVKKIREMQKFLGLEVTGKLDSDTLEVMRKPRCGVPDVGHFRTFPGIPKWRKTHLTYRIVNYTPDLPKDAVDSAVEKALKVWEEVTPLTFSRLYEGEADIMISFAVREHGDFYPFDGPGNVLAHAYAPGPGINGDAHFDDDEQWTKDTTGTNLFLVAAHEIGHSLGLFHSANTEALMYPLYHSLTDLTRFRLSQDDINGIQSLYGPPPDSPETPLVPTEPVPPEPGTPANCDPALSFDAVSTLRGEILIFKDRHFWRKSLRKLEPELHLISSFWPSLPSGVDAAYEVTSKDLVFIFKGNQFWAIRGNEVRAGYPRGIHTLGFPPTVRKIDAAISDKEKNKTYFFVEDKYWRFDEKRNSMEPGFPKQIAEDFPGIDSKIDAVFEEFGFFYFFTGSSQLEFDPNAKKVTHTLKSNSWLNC
# Sequence of human Janus Kinase 2 (Jak2), JAK2 (gene 3717) (O60674 whole entry, looked up): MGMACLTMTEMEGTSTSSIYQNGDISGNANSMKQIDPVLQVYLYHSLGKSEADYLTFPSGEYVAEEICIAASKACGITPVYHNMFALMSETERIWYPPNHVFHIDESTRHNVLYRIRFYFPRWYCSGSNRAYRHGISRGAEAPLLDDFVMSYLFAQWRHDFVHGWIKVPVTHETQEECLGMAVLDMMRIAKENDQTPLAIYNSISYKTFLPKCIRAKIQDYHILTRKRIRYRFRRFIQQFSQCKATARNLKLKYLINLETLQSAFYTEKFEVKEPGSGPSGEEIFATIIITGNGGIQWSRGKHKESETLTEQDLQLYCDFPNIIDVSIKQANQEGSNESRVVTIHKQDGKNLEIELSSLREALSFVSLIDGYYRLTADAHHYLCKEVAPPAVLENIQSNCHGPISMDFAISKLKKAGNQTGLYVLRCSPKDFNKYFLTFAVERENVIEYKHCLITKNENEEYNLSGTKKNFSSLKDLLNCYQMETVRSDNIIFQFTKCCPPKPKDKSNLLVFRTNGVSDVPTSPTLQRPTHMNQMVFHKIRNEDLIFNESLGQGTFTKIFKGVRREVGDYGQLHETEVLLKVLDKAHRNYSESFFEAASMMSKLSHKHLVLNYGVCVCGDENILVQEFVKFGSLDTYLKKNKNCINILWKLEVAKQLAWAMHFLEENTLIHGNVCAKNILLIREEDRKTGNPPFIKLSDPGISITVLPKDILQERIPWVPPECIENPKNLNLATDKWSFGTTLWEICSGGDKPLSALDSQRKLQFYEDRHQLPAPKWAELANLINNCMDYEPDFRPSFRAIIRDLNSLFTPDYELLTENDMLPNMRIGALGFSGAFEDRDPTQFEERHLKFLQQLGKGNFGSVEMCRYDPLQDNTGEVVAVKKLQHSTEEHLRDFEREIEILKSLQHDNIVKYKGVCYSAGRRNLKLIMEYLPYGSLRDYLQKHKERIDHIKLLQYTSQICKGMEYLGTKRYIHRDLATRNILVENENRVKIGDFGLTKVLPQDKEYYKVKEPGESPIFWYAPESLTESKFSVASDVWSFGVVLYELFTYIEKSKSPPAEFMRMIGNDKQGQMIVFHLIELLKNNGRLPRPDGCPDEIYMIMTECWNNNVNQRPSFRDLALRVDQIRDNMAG
# Sequence of human Fibroblast Growth Factor Receptor 1 (FGFR1), FGFR1 (gene 2260) (P11362 whole entry, looked up): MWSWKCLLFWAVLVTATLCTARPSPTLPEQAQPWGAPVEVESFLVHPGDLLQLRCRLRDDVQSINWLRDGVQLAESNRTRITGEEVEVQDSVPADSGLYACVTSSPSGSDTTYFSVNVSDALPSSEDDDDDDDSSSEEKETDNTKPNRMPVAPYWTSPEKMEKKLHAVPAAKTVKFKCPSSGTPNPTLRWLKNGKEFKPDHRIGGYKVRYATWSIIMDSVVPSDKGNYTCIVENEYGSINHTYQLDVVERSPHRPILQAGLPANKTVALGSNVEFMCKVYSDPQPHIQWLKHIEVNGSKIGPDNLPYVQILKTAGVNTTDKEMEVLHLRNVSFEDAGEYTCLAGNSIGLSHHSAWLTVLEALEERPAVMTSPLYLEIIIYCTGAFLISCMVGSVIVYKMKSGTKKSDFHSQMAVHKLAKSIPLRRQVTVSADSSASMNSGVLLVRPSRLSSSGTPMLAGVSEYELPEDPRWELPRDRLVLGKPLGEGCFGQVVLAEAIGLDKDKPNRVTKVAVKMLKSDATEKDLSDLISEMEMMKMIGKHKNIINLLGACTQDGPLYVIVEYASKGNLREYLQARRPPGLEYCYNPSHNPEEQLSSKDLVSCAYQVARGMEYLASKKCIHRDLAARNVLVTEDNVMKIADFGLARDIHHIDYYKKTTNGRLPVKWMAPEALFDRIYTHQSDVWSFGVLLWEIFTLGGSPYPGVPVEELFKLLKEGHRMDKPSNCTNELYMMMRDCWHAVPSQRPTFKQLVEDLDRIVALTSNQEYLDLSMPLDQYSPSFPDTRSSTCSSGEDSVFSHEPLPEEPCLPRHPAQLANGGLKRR
# Sequence of human Esterase Plasma (ES), BCHE (gene 590) (P06276 whole entry, looked up): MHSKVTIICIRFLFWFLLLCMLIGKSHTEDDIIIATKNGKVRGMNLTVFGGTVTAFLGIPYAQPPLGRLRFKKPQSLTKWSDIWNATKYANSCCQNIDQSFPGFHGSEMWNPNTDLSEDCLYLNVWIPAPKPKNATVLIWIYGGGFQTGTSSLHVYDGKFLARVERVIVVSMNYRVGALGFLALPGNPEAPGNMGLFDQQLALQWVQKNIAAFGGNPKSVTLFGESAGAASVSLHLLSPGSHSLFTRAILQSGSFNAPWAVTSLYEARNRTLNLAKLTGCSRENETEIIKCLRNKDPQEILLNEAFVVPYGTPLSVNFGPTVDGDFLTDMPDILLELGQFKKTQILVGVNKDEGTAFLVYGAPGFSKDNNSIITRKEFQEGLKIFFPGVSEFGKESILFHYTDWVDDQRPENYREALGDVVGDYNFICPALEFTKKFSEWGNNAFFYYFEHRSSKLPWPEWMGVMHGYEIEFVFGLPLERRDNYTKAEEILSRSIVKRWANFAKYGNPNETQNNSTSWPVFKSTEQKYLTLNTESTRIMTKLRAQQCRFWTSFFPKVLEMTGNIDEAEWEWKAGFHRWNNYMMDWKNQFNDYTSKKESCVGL
# Sequence of human Mitogen-Activated Protein Kinase 1 (MAPK 1), MAPK1 (gene 5594) (P28482 whole entry, looked up): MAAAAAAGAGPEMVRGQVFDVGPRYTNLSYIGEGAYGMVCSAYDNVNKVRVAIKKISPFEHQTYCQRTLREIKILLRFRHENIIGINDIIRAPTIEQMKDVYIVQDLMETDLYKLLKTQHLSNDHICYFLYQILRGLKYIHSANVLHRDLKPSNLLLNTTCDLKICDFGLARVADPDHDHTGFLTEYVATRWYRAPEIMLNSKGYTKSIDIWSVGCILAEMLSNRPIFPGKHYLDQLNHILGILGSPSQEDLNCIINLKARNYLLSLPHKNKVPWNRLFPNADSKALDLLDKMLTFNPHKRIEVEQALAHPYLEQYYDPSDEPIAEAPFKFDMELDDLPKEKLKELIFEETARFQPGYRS
# Sequence of human Ephrin type-A Receptor 2 (EphA2), EPHA2 (gene 1969) (P29317 whole entry, looked up): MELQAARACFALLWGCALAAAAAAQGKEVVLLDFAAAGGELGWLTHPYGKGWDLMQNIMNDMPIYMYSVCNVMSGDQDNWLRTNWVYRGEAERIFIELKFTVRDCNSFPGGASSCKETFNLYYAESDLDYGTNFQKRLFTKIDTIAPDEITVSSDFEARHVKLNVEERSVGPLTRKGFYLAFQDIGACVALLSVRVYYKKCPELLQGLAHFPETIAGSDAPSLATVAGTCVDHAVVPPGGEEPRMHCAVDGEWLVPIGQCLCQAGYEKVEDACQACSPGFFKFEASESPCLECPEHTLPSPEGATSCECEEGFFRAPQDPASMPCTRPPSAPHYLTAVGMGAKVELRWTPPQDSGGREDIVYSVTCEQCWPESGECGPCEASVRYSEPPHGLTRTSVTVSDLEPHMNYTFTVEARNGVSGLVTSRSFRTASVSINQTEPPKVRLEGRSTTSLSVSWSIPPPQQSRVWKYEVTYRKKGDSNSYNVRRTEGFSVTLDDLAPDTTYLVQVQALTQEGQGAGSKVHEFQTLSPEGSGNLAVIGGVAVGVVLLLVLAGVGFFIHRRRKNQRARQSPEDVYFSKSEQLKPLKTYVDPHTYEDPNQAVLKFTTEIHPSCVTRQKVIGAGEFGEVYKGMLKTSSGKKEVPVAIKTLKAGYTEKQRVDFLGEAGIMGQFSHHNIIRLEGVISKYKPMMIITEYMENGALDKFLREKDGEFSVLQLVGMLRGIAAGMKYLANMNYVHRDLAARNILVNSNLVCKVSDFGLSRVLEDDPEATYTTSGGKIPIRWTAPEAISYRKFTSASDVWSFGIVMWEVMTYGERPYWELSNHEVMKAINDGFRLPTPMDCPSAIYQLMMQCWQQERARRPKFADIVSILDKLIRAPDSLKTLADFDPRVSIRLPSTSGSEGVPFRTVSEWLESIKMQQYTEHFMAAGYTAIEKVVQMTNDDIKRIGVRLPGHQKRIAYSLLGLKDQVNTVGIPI
smiles,measurement,setting,value
CCc1cnc(C2=NC(C)(C(C)C)C(=O)N2)c(C(=O)O)c1 (stereo unspecified),AC50,[1],8.62 µM (active)
C=C(C)[C@H]1Cc2c(ccc3c2O[C@@H]2COc4cc(OC)c(OC)cc4[C@@H]2C3=O)O1,outcome,[2],inactive
CC(C)N(C(=O)SCC(Cl)=C(Cl)Cl)C(C)C,outcome,[3],inactive
CC(C1CC1)C(O)(Cn1cncn1)c1ccc(Cl)cc1 (stereo unspecified),outcome,[4],inactive
CCOP(=S)(OCC)OC(Cl)C(Cl)(Cl)Cl (stereo unspecified),AC50,[5],16.2 µM (active)
same,outcome,[6],inactive
CCCSP(=O)(OCC)Oc1ccc(Br)cc1Cl (stereo unspecified),AC50,[5],0.968 µM (active)
CCCCOC(=O)c1ccccc1C(=O)O,outcome,[5],inactive
C[N+]1(C)CCCCC1,outcome,[7],inactive
CC1=NNC(=O)N(/N=C/c2cccnc2)C1,AC50,[8],32.8 µM (active)
same,outcome,[6],inactive
CN(C)C(=O)Nc1cccc(C(F)(F)F)c1,outcome,[4],inactive
O=c1ccc(=O)[nH][nH]1,AC50,[9],14.5 µM (active)
same,outcome,[10],inactive
CCOP(=S)(OCC)Oc1cc(C)nc(C(C)C)n1,outcome,[11],inactive
same,outcome,[1],inactive
Nc1c(Cl)cc([N+](=O)[O-])cc1Cl,outcome,[8],inactive
same,outcome,[12],inactive
same,outcome,[6],inactive
CNc1cnn(-c2cccc(C(F)(F)F)c2)c(=O)c1Cl,outcome,[13],inactive
same,outcome,[9],inactive
CC[C@H](C)[C@H]1O[C@]2(C=C[C@@H]1C)C[C@@H]1C[C@@H](C/C=C(\C)[C@@H](O[C@H]3C[C@H](OC)[C@@H](O[C@H]4C[C@H](OC)[C@@H](NC)[C@H](C)O4)[C@H](C)O3)[C@@H](C)/C=C/C=C3\CO[C@@H]4[C@H](O)C(C)=C[C@@H](C(=O)O1)[C@]34O)O2,AC50,[7],16.5 µM (active)
same,AC50,[10],15.4 µM (active)
same,outcome,[14],inactive
CN(C)[C@@H]1C(=O)C(C(N)=O)=C(O)[C@@]2(O)C(=O)C3=C(O)c4c(O)cccc4[C@@](C)(O)[C@H]3[C@H](O)[C@@H]12,AC50,[15],7.61 µM (active)
same,outcome,[15],inactive
same,outcome,[5],inactive
same,outcome,[16],inactive
same,AC50,[7],5.86 µM (active) and 7.55 µM (active)
same,outcome,[7],inactive
same,AC50,[2],15 µM (active)
same,AC50,[4],19.1 µM (active)
same,outcome,[4],inactive
same,outcome,[1],inactive
Cc1cc(C2CC2)nc(Nc2ccccc2)n1,outcome,[10],inactive
same,outcome,[6],inactive
